Data: PubChem BioAssay AID493168 (National Center for Advancing Translational Sciences (NCATS), 2011)
Records with an inconclusive call do not appear. Entries that show only a call come without a potency. The source made the active and inactive calls. Calls come from the whole dose curve; as a rule, active = well fitted inhibition curve with a large enough effect; inconclusive = small, poorly fitted or top-dose-only effect, or effect the other way; inactive = flat fitted curve, though single readings scatter.

Biological target: Ubiquitin carboxyl-terminal hydrolase 2 (Homo sapiens) (UniProt O75604)
Sequence (O75604 whole entry, looked up): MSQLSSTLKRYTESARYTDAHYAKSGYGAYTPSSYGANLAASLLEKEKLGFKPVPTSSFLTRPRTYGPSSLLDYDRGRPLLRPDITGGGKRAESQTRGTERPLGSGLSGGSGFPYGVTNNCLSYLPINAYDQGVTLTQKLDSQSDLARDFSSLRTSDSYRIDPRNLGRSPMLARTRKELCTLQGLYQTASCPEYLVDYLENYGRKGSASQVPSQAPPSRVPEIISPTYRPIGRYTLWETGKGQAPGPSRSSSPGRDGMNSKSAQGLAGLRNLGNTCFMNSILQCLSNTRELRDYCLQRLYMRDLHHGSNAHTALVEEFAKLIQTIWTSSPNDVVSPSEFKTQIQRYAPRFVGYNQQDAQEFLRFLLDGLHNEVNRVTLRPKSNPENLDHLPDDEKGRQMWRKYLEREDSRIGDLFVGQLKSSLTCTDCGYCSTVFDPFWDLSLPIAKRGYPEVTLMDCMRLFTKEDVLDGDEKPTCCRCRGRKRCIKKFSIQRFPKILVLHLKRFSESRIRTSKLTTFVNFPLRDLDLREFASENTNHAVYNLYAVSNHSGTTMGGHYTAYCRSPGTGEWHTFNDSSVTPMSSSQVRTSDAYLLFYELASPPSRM
Assay: Confirmation Assay for Inhibitors of Ubiquitin-specific Protease USP2a Using CHOP2 as the Reporter; note: nearly all actives have a fitted effect of over 55% in size
Conditions: USP2 core, Ub-CHOP2 coupled reporter fluorescence; series mostly up to 38.3 µM
Method in brief: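 USP2 core (10 nM final) was preincubated with compound for 30 min at RT in Tris-HCl pH 8.0, CaCl2, beta-mercaptoethanol, CHAPS. Ub-CHOP2 and reporter substrate (25 nM final each) were added, and fluorescence (Ex 485/Em 531 nm) was read after 60 min.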
Potency is the fitted concentration of half-maximal effect.

| SMILES | Potency |
| --- | --- |
| C=CC[C@H](CC(=O)OC(C)(C)C)C(=O)OC[C@@H]1CCCN1C(=O)[C@H](CC=C)CC(=O)N[C@H](CO)Cc1ccccc1 | inactive |
| Cc1cc2c(c(=O)n1CC1CCCO1)C(c1ccco1)C(C#N)=C(N)O2 (stereo not drawn) | inactive |
| CCNC1=C(Cl)C(=O)c2ccccc2C1=O | inactive |
| O=C(CSc1ccc2nnc(-c3cccc(F)c3)n2n1)N1CCCc2ccccc21 | inactive |
| CC(OC(=O)CN(C)S(=O)(=O)c1ccc(Cl)cc1)C(=O)Nc1ccc(N2CCOCC2)cc1 (stereo not drawn) | inactive |
| Cc1nc2ccccc2c2oc(C(=O)NCCN3CCN(C)CC3)cc12 | inactive |
| CCCCOC1(c2ccccc2)NC(=S)NN=C1c1ccccc1 (stereo not drawn) | inactive |
| Cc1cc(C(=O)NCc2ccco2)on1 | inactive |
| COc1cccc(NC(=O)CSc2nncn2-c2ccccn2)c1 | inactive |
| Cc1ccc(/C=C2/SC(=S)N(c3ccc(S(=O)(=O)Nc4nccs4)cc3)C2=O)cc1 | 6.56 µM (active) |
| O=C(NNC(=O)c1cc2ccccc2cc1O)Nc1ccccc1F | inactive |
| COc1ccc(/C=C\C(=O)O[C@@H]2C(O)C(O[C@@H]3OC(C)[C@H](O[C@@H]4OCC(O[C@H]5O[C@H](CO)[C@@H](O)C(O)C5O)C(O)C4O)C(O)C3O)[C@H](OC(=O)[C@]34CCC(C)(C)C[C@@H]3C3=CCC5[C@@]6(C)CC(O)C(O[C@@H]7OC(CO)C(O)[C@H](O)[C@H]7O)[C@@](C)(C(=O)O)C6CC[C@@]5(C)[C@]3(CO)CC4)O[C@H]2C)cc1 (stereo partly drawn) | inactive |
| O=C(CSc1ncn[nH]1)Nc1ccc(Br)cc1F | inactive |
